Active and inactive are the calls of the source.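 How the source made its calls: active means luciferase inhibitors whose fitted dose curve gives a half-maximal potency within ten times the top tested dose; inconclusive means flat curve with 30 to 70% inhibition, or a poor fit; inactive means the rest.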
Assay: ADP-Glo luciferase interference without Dyrk1A, dose response, artefact control for Dyrk1A inhibitor project, biochemical, luminescence, cherry-pick, set 04 (AID 588432)
Details: ADP-Glo luminescence without kinase, luciferase artifact; series mostly up to 12 µM

outcome, inactive:
c1csc(CNc2ncnc3ccc(-c4ccc5c(c4)OCO5)cc23)c1
c1coc(CCNc2ncnc3ccc(-c4ccc5c(c4)OCO5)cc23)c1
CCOC(=O)c1ccc(-c2ccc3ncnc(N(C)Cc4sccc4C)c3c2)o1
Cc1ccc(CNc2ncnc3ccc(-c4ccc5c(c4)OCO5)cc23)o1
Clc1ccc(CNc2cc(-c3ccc4c(c3)OCO4)ncn2)cc1
c1nc(NCC2CCCC2)c2cc(-c3ccc4c(c3)OCO4)ccc2n1
Clc1ccc(CNc2nccc(-c3ccc4[nH]ncc4c3)n2)cc1Cl
c1cncc(CNc2ncncc2-c2ccc3c(c2)OCO3)c1
Cn1ccc2cc(-c3ccc4ncnc(NCc5ccc6c(c5)OCO6)c4c3)ccc21
c1nc(NCC2CCCO2)c2cc(-c3ccc4c(c3)OCO4)ccc2n1 (centres undefined)
Cn1ccc2cc(-c3ccc4ncnc(NCc5cccc(F)c5)c4c3)ccc21
Cc1nc(CNc2ncnc3ccc(-c4ccoc4)cc23)cs1
Clc1cc(Cl)cc(CNc2cc(-c3ccc4c(c3)OCO4)ncn2)c1
Clc1ccccc1-c1ccc2ncnc(NCc3ccc4c(c3)OCO4)c2c1
CCN1/C(=C/C(C)=O)Sc2ccc(OC)cc21
COc1ccc(-c2ccnc(NCc3ccc(Cl)c(Cl)c3)n2)cc1OC
Cc1ccsc1CN(C)c1ncnc2ccc(-c3ccc(CO)o3)cc12
Clc1ccc(CNc2ccnc(-c3ccc4[nH]ncc4c3)n2)cc1Cl
Brc1ccc(CNc2nccc(-c3ccc4c(c3)OCO4)n2)cc1Br
Cc1ccc(CNc2ncnc3ccc(-c4ccoc4C)cc23)o1
Cc1c(-c2ccnc(NCc3ccc(Cl)cc3)n2)sc(=O)n1C
Clc1cccc(-c2ccc3ncnc(NCc4ccc5c(c4)OCO5)c3c2)c1
Clc1ccc(CNc2cc(-c3ccc4c(c3)OCO4)ncn2)cc1Cl
CN(Cc1ccco1)c1ncnc2ccc(-c3ccc4c(c3)OCO4)cc12
FC(F)(F)c1cccc(Nc2nccc(-c3ccc4c(c3)OCO4)n2)c1
Clc1cc(Cl)cc(CNc2ncncc2-c2ccc3c(c2)OCO3)c1
c1cncc(CNc2nccc(-c3ccc4cn[nH]c4c3)n2)c1
Clc1cc(Cl)cc(CNc2nccc(-c3ccc4c(c3)OCO4)n2)c1
c1csc(CCNc2ncnc3ccc(-c4ccc5c(c4)OCO5)cc23)c1
Cc1occc1CNc1ncnc2ccc(-c3ccc4c(c3)OCO4)cc12
CN(Cc1nccs1)c1ncnc2ccc(-c3ccc4c(c3)OCO4)cc12
CCCNc1ncnc2ccc(-c3ccc4c(c3)OCO4)cc12
Clc1ccc(CNc2nccc(-c3ccc4c(c3)OCCO4)n2)cc1Cl
COc1ccc(-c2nccc(NCc3ccc(C)cc3)n2)cc1
